Results published in PubChem BioAssay (EPA / NIEHS).
Active and inactive are the calls of the source. Rule for the calls: active = hit-call score of the fitted dose curve at least 0.9, where 1 is the maximum; inactive = score below 0.9.

Experiment: CEETOX_H295R_PROG: CeeTox H295R High-throughput Steroidogenesis Assay for Progesterone (PROG) (AID 2283442);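 for AC50: human H295R adrenal cells primed with 10 µM forskolin before dosing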
Conditions: actives raise or lower the signal
Method: CEETOX_H295R is a cell-based, multiplexed-readout assay that uses H295R, a human adrenal gland cell line, with measurements taken at 48 hours after chemical dosing in a 96-well plate.CEETOX_H295R_PROG is one of 23 assay component(s) measured or calculated from the CEETOX_H295R assay. It is designed to make measurements of hormone induction, a form of inducible reporter, as detected with absorbance signals by HPLC-MS-MS technology.Data from the assay component CEETOX_H295R_PROG was analyzed into 1 assay endpoint. This assay endpoint, CEETOX_H295R_PROG, was analyzed with bidirectional fitting relative to DMSO as the negative control and baseline of activity. Using a type of inducible reporter, gain or loss-of-signal activity using HPLC-MS-MS was used to understand synthesis of Progesterone in H295R cell line at 48hr of chemical exposure. To generalize the intended target to other relatable targets, this assay endpoint is annotated to the steroid hormone intended target family, where the subfamily is progestagens.
Cell culture and media preparation procedures were conducted in accordance with OECD Test No. 456 guidelines, with minor modifications. H295R cells (ATCC CRL-2128) were expanded for 5 passages and frozen in batches in liquid nitrogen. Prior to the steroidogenesis assay, H295R cells were thawed and passed at least 4 times. The maximum passage was 10. Cells were maintained in a 1:1 mixture of DMEM/F12 supplemented with 5ml/L ITS+ Premix (BD Bioscience) and 12.5 ml/L Nu-Serum (BD Bioscience). After seeding cells into 96-well plates at 50-60% confluency, cells were allowed to adhere overnight. Prior to chemical testing, culture medium was replaced with 175 uL medium containing 10 uM forskolin to stimulate steroidogenesis for 48 hours. Following prestimulation, forskolin medium was replaced with medium containing test chemical solubilized in DMSO (ensuring a final concentration of 0.1% DMSO). Test chemicals were incubated for 48 hours, then the medium was removed and split into 2 vials containing approximately 75uL each, and stored at -80 C prior to hormone analysis. For steroid quantification, media samples were shipped to OpAns, LLC (Durham, NC) on dry ice, and samples were thawed to room temperature prior to liquid-liquid extraction. Steroid hormones were extracted from media samples using methyl tertbutyl ether (MTBE). An extra derivatization with dansyl chloride was included for estrogen (estrone and estradiol) detection only. Steroid hormones were separated by HPLC, eluted using a reverse phase C18 gradient with electrospray positive ionization, followed by quantification by tandem mass spectrometry (MS/MS). Data were acquired on a MassHunter Workstation Acquisition version B03.01 (Agilent Technologies, Inc.) and processed using MassHunter Quantitative Analysis for QQQ. Accuracy was determined for each hormone analyte from 3 standards to determine upper and lower limits of quantification (ULOQ and LLOQ, respectively) using a 7-point standard curve. Precision and accuracy of the extraction and quantification methods were calculated as the percent relative standard deviation (%RSD) of the spiked standards and percent spiked standard recovered, respectively. The goal was to achieve 100% accuracy (i.e., recover all spiked-in standard at quantification with minimal loss during run time) and good precision (i.e., have %RSD <15% to ensure reproducibility). Test medium was removed following chemical exposure, and cell viability was evaluated in the same wells by MTT. MTT procedures were as follows: after removal of test medium, 500 uL of 0.5 mg/ml of 3-[4,5-dimethylthiazol-2-y]2,5-diphenyltetrazoliumbromide solution was added to the cells. Following a 4-hour incubation at 37 C and 5% CO2 to allow formazan-crystal formation, the MTT solution was removed and blue formazan salt crystals were solubilized using 500uL anhydrous isopropanol with shaking for 20 minutes. Absorbance was read at 570 and 650nm using a Packard Fusion microplate reader. […]
In the case of `CCOCn1c(-c2ccc(Cl)cc2)c(C#N)c(Br)c1C(F)(F)F`, the AC50 is reported as 2.1 µM (active).
For `CCC[CH2][Sn]([Cl])([Cl])[CH2]CCC`, the outcome was “inactive”.
With `CC(C)(C)c1cc([N+](=O)[O-])cc(C(C)(C)C)c1O` the outcome was “inactive”.
For `C[C@]12CC[C@@H](O)C[C@@H]1CC[C@@H]1[C@@H]2CC[C@]2(C)C(=O)CC[C@@H]12`, the AC50 was 3.65 µM (active).
For `Cc1cc(Cl)ccc1O`, the outcome was “inactive”.
With `Cc1ccccc1OP(=O)(Oc1ccccc1C)Oc1ccccc1C` the outcome was “inactive”.
In the case of `O=[N+]([O-])c1ccc(Nc2ccccc2)cc1`, the outcome is reported as “inactive”.
With `Oc1c(Br)cc(Br)cc1Br` the AC50 was 41.3 µM (active).
In the case of `CC(C)(C)c1ccccc1O`, the outcome is reported as “inactive”.
With `CCCCCCCCCCCCN(C)C` the outcome was “inactive”.
For `Oc1c(Cl)cc(Cl)cc1Cl`, the AC50 was 50 µM (active).
With `CC(C)(COCC1CO1)COCC1CO1` (centres undefined) the outcome was “inactive”.
With `COc1ccc(N)cc1` the AC50 was 16.4 µM (active).
In the case of `OC(Cc1ccccc1Cl)(Cn1cncn1)C1(Cl)CC1` (centres undefined), the AC50 is reported as 6.41 µM (active).
With `CC(C)=CC1C(C(=O)OCc2cccc(Oc3ccccc3)c2)C1(C)C` (centres undefined) the AC50 was 25.8 µM (active).
For `CCOP(=O)(OCC)OC(=CCl)c1ccc(Cl)cc1Cl`, the AC50 was 5.17 µM (active).
In the case of `Oc1cccc(-c2ccccc2)c1`, the AC50 is reported as 10 µM (active).
With `OC(Cc1ccccc1Cl)(Cn1[nH]cnc1=S)C1(Cl)CC1` (centres undefined) the outcome was “inactive”.
In the case of `O=S1OC[C@@H]2[C@H](CO1)[C@]1(Cl)C(Cl)=C(Cl)[C@@]2(Cl)C1(Cl)Cl` (some centres undefined), the AC50 is reported as 8.22 µM (active).
In the case of `CCOP(=S)(OCC)O/N=C(\C#N)c1ccccc1`, the AC50 is reported as 50 µM (active).
With `Cc1cc(C)cc(C)c1` the outcome was “inactive”.
In the case of `CCCSP(=S)(OCC)Oc1ccc(SC)cc1` (centres undefined), the AC50 is reported as 6.35 µM (active).
With `Cc1cc(C(C)(C)c2ccc(O)c(C)c2)ccc1O` the outcome was “inactive”.
In the case of `COC(=O)Nc1cccc(OC(=O)Nc2cccc(C)c2)c1`, the outcome is reported as “inactive”.
